Most compounds without a hit are left out; they make up all but 2.2% or so of the library.
Mito fusion yeast = qHTS Assay for Small Molecule Inhibitors of Mitochondrial Division or Activators of Mitochondrial Fusion | S. cerevisiae fusion-defective mutant growth rescue, CellTiterGlo 48 h | Potency, µM (top dose mostly 46.1 µM), usual class: activators | hit rate 0.23% among 320,000 | AID 485298, 2010; note: nearly all actives have a fitted effect of over 45% in size
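Read-out: ATP-based luminescence (CellTiterGlo, 10 min ambient) reporting growth of fusion-defective ts yeast after 48 hours at 37C on glycerol/ethanol YPEG medium in the presence of compound.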
TDP43 rescue = qHTS of TDP-43 Inhibitors; hit rate 1.8% among 410,000; Potency, µM (highest dose often 46.1 µM), most hits filed as activators; TDP-43 expressing yeast growth rescue, BacTiter-Glo, 24 h; AID 652104, 2013; note: nearly all actives have a fitted effect of over 50% in size
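In this qHTS, compounds that restore growth of yeast expressing TDP-43 appear as activators. Cells (OD600=0.02, galactose medium, raffinose-pregrown) are incubated with compound 24 hr at 30 deg C and growth is quantified by BacTiter-Glo.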
Abeta rescue = qHTS for compounds that reverse cellular toxicity of Amyloid beta (A-beta) peptide in yeast: Primary Screen; yeast expressing A-beta42, growth rescue, OD600, 48 h; response scale: 0% DMSO, 100% iron-clioquinol control; Potency, µM (titrated, usually from 46.1 µM), usual class: activators; hit rate 0.063% among 410,000; AID 1347071, 2019; note: nearly all actives have a fitted effect of over 55% in size
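Yeast A-beta toxicity model in growth medium with pinned compounds, 48 h at 30 C; growth read as absorbance at 600 nm. Normalized to FeCl3/clioquinol equimolar mix (positive) and DMSO (negative).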
FUS yeast rescue = qHTS for Suppressors of FUS Proteinopathy: Primary screen using FUS-linked yeast assay; Potency, µM (top dose mostly 76.6 µM), actives largely listed as activators; hit rate 0.24% among 390,000; S. cerevisiae FUS-expressing, growth rescue, OD600, 24 h; note: nearly all actives have a fitted effect of over 55% in size
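Read-out: OD at 600 nm after 24hr at 30C, reporting rescue of FUS-induced yeast toxicity. Cells at OD 0.005 in galactose (2%) minimal medium; compounds tested in a dilution series; CP55940 titration from 92uM final as control.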
aSyn rescue = qHTS of alpha-syn Inhibitors | Yeast expressing alpha-synuclein, growth rescue, BacTiter-Glo, 24 h | Potency, µM (titrated, usually from 46.1 µM), actives largely listed as activators | hit rate 0.14% among 370,000; note: nearly all actives have a fitted effect of over 65% in size
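Rescue of yeast growth: cells expressing toxic alpha-synuclein, induced in galactose at OD600 0.02, incubated with compound 24 h at 30 C. ATP luminescence quantified growth; inhibitors of toxicity appear as activators.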
Numbers stand for hits; i = inactive; ? = inconclusive; nt = no result given; ! = not active in a repeat; [ ] = dose if it differs, or a comment. Calls come from the whole dose curve; as a rule, active = well fitted curve in the direction sought with a large enough effect; inconclusive = small, poorly fitted or top-dose-only effect, or another doubt; inactive = no such curve, though single readings can be large; an effect the other way counts as inactive or inconclusive.

SMILES	Mito fusion yeast	TDP43 rescue	Abeta rescue	FUS yeast rescue	aSyn rescue
Cc1ccc(Cn2c(C(=O)O)c(CNC3CCCCC3)c3ccc(C)cc32)cc1	nt	i	i	i	nt
COc1ccc2cc([S+]([O-])Cc3ncc(C)c(OC)c3C)nc2c1	i	nt	nt	nt	i
CC(C)c1ccc(NC(=O)C2Cc3c(-c4ccc5c(c4)OCO5)ccnc3O2)cc1 (configuration not stated)	nt	35µM	i	?	i
CCN(CC)S(=O)(=O)c1cccc(NC(=O)c2cc3ccccc3o2)c1	i	?	i	i	i
COc1cccc(CNC(=O)CSCc2cnn(-c3ccccc3)c2-n2cccc2)c1OC	i	?	i	i	i
COc1ccc(NC(=O)c2c(-c3ccccc3)c(-c3ccccc3)nn(C)c2=O)c(OC)c1	nt	i	i	i	nt
Clc1cccc(Nc2ncnc3c2nc2n3CCCCC2)c1	nt	16µM	i	i	nt
Cc1ccc(NC(=O)Cn2nnc3sc4c(c3c2=O)CCCC4)c(C)c1	nt	i	i	i	nt
COc1ccc(C(=O)NNC(=S)NC(=O)c2ccc(OC)cc2)cc1	i	i	?	i	i
CCOC(=O)c1c(N)n(CCOC(=O)c2cccs2)c2nc3ccccc3nc12	i	i	i	i	i
Cc1cc2nc(N3CCN(C(=O)c4ccco4)CC3)sc2cc1C	i	i	i	i	i
O=C(Nc1cc(C(F)(F)F)ccc1-n1cncn1)c1ccc(-c2ccccc2)cc1	i	14.1µM	i	i	i
CC(C)c1ccc(C2=NC(c3ccncc3)=Nc3ccc(F)cc3N2)cc1	nt	i	i	i	nt
CN(Cc1ccccc1)C(=S)NC(=O)c1ccc(-c2ccccc2)cc1	i	i	i	i	i
COc1ccc(/C=C/C(=O)N2CCN(S(=O)(=O)c3ccccc3Br)CC2)cc1OC	nt	22µM	i	?	?
COc1cc2c(OC(C)=O)c3c(c(-c4ccc5c(c4)OCO5)c2cc1OC)C(=O)OC3	i	i	i	i	i
CC(=O)c1cnc(SCc2ccc(Cl)cc2)nc1C	i	?	i	i	i
CC(=O)c1cccc(NC(=O)CSc2nc3c(=O)n(C)c(=O)n(C)c3n2C)c1	nt	i	i	i	nt
O=C(CN1N=C(C(F)(F)F)CC1(O)c1ccc([N+](=O)[O-])cc1)c1ccccc1 (configuration not stated)	16µM	16µM	i	i	i
Cc1ccccc1Nc1nc(N)nc(CSc2nc3ccccc3s2)n1	20µM	20µM	i	nt	i
CCN(CC)CCN(C(=O)c1ccco1)c1nc2ccc(Br)cc2s1	nt	i	i	i	nt
O=C(NCCc1ccccc1Cl)c1sc2ncccc2c1-n1cccc1	nt	17.8µM	i	?	nt
Clc1cccc(OCc2nnc(-c3ccccc3Br)o2)c1	i	17.8µM	i	i	?
COc1ccc(/C=C(\C#N)c2nc3ccccc3n2C)c(OC)c1	nt	20µM	i	i	nt
COc1cccc(OC)c1C(=O)Nc1cccc(-c2cn3ccsc3n2)c1	nt	i	i	i	nt
SMILES	Mito fusion yeast	TDP43 rescue	Abeta rescue	FUS yeast rescue	aSyn rescue
Cc1cccc(N2CCN(C(=O)CCNS(=O)(=O)c3ccc4c(c3)CCN4C(=O)C3CC3)CC2)c1C	nt	i	i	28µM	i
CC(=O)Oc1ccccc1Cn1c(C)c(C(=O)NCc2cccc(Cl)c2)sc1=O	nt	i	i	i	i
Cc1nn(C)c(C(=O)Nc2ccn(Cc3c(F)c(F)cc(F)c3F)n2)c1[N+](=O)[O-]	i	7.9µM	i	nt	i
Clc1ccccc1C(c1ccccc1)(c1ccccc1)n1ccnc1	0.517µM!	?	i	i	?
COC(=O)N1C(=O)[C@](c2ccc(OC)cc2)(C(C)C)N1C(=O)OC	i	18µM	i	i	i
Cc1cccc(CSCCNC(=S)Nc2ccccc2)c1	i	16µM	i	nt	i
Oc1ccccc1-c1nc(NCC2CCCO2)c2ccccc2n1 (configuration not stated)	i	11µM	i	i	i
CN(C(=O)Cn1cc(S(=O)(=O)N2CCN(c3ccccc3F)CC2)c2ccccc2c1=O)c1ccc(Cl)cc1	nt	i	i	i	nt

High-throughput results deposited in PubChem by National Center for Advancing Translational Sciences (NCATS).
